Rango complex inh: inhibitors of Rango-importin beta complex formation | Q14974 | Rango CFP/YFP FRET sensor + importin beta, 45 min | Potency, µM (doses to about 92.2 µM), inactives show at the highest dose inhibition of complex formation | 340,000 tested, 0.031% active | AID 540263;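 also: 0% = DMSO wells and 100% = buffer wells lacking importin beta; nearly all actives have a fitted effect of over 15% in size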
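Inhibition scored from the CFP 486 nm/YFP 530 nm FRET ratio 45 min after adding 0.125 microM importin beta to 50 nM Rango biosensor preincubated 5 min with compound (room temperature, PBS with DTT, Tween-20, BSA). No-importin wells as positive control.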
ClpP mod: qHTS Assay for Activators of ClpP; AID 651965, 2013; 340,000 tested, 1.9% active; Potency, µM (highest dose often 57.5 µM), without a hit: top-dose activity change, negative = active; purified B. subtilis ClpP, FRET peptide cleavage, 20 min; ATP-dependent Clp protease proteolytic subunit (Bacillus subtilis (strain 168)), P80244; active = well fitted falling curve with a large enough effect; inconclusive = small, poorly fitted or top-dose-only effect; inactive = no such curve, though single readings can be large or run the other way; also: the source files actives as falling curves though it sought activators and does not explain the sign; nearly all actives have a fitted effect of over 65% in size
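Buffer: 100 mM Tris/HCl pH8, 100 mM KCl, 0.05% low protease BSA, 2.5% glycerol, 0.01% Tween-20. ClpP 10 microg/mL final; 20 min RT; delta FRET normalized to ADEP and DMSO controls.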
TDP1 block: inhibitors of human tyrosyl-DNA phosphodiesterase TDP1 | recombinant TDP1, AlphaScreen DNA substrate cleavage | 350,000 tested, 0.28% active | Potency, µM (top dose mostly 130 µM), inactives show at the top dose activity change, negative = inhibition, actives largely listed as inhibitors | AID 485290 | Q9NUW8; active = well fitted curve in the direction sought with a large enough effect; inconclusive = small, poorly fitted or top-dose-only effect, or another doubt; inactive = no such curve, though single readings can be large; an effect the other way counts as inactive or inconclusive; also: % is scaled to controls: 0 for no effect and ±100 for the full control effect; nearly all actives have a fitted effect of over 40% in size
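Enzyme-compound mixtures sat 15 min at room temperature, followed by a 5 min reaction with 15 nM final substrate and 10 min with AlphaScreen beads. Recombinant human Tdp1 was used at 1 nM final.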
TSG101-PTAP inh: blocks PTAP/TSG101 interaction to inhibit HIV-1 budding | Q99816 | Fluorescence polarization, FITC-PTAP peptide / Tsg101 binding | 340,000 tested, under 10 active | Potency, µM (highest dose often 115 µM), without a hit: at the top dose activity change, negative = inhibition, most hits filed as inhibitors; active = well fitted inhibition curve with a large enough effect in the main read-out, with a control signal flat, not every such curve was filed as active; inconclusive = small, poorly fitted or top-dose-only effect, or effect the other way, or a change in a side signal; inactive = no such curve, though single readings can be large or run the other way; also: % of control where 0% means no effect
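Compounds were pin-transferred onto Tsg101 binding domain (10 uM final) in HEPES pH 7.5 buffer, then FITC-PTAP peptide was added at 50 nM final. After 20 min at RT, polarization reported peptide displacement across a qHTS concentration series.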
Rango dissoc inh: prevents RanGTP from dissociating the Rango-importin beta complex | O95149+P62826 | Biochemical FRET Rango-importin beta, RanGTP-induced dissociation | Potency, µM (highest dose often 46.1 µM), without a hit: at the highest dose activity change, negative = inhibition | 340,000 tested, 0.071% active | AID 540253; also: % of control where 0% means no effect; nearly all actives have a fitted effect of over 45% in size
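FRET read at 45 min, room temperature: inhibitors block the CFP/YFP signal rise when RanGTP (0.6 uM Ran, 2 mM GTP, 0.2 uM RCC1) frees Rango (0.1 uM) from importin beta (0.25 uM). Pre-read after 5 min compound exposure flags interference.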
12-LOX inh: ALOX12 (human) lipoxygenase inhibition; P18054; purified 12hLO, xylenol orange hydroperoxide absorbance; Potency, µM (series often up to 108 µM), for inactives: at the highest dose activity change, negative = inhibition, usual class: inhibitors; 580,000 tested, 1.1% active; AID 1671190; active = well fitted curve in the direction sought with a large enough effect; inconclusive = small, poorly fitted or top-dose-only effect, or another doubt; inactive = no such curve, though single readings can be large; an effect the other way counts as inactive or inconclusive; also: % is scaled to controls: 0 for no effect and ±100 for the full control effect
Target sequence (P18054 whole entry, looked up): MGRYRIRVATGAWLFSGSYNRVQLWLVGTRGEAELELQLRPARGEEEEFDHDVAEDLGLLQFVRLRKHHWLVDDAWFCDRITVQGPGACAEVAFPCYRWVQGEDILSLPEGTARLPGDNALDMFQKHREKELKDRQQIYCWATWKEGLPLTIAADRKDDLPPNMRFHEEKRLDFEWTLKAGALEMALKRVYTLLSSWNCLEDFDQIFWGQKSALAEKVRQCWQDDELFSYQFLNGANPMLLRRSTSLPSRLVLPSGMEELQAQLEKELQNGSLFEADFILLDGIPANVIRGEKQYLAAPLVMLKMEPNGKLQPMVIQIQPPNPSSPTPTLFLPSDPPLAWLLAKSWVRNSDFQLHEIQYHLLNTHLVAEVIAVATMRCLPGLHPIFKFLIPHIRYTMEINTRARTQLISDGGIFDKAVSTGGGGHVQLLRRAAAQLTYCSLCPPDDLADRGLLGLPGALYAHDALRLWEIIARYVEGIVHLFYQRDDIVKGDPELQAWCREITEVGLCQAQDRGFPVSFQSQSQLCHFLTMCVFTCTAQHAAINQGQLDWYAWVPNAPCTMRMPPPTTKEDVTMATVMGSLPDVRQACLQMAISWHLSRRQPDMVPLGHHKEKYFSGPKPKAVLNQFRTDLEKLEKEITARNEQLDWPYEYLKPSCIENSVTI
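Purified human 12hLO (150 nM final) in 25 mM Hepes, 0.01% Triton X-100, pH 7.0 was preincubated 15 min at room temperature with compound. Then 40 uM arachidonic acid was added, 30 min. Hydroperoxide was read by Fe-XO absorbance ratio 573/405 nm.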
The depositor's hits bear a star; ? = inconclusive; . = not tested or not shown; ! = a repeat was not active; [ ] = dose if it differs, or a comment. An excerpt weighted towards active compounds, which were near 2.4% of everything screened. Unless noted, calls follow the shape of the full dose curve. Potency is read from the fitted curve at half-maximal effect.

SMILES | Rango complex inh | ClpP mod | TDP1 block | TSG101-PTAP inh | Rango dissoc inh | 12-LOX inh
Cc1ccc(Nc2c(-c3ccc(C)o3)nc3cccc(C)n23)cc1 | . | 4% | 9% | . | . | 45µM*
Cc1ccc(Cl)c(OCC(=O)c2ccc3c(c2)N(CCCC(=O)N2CCOCC2)C(=O)CO3)c1 | . | . | . | . | . | 16%
Cc1ccc(NS(=O)(=O)c2ccc3[nH]c(=O)oc3c2)c(C)c1 | 3% | -2% | 2% | -2% | 3% | 50µM*!
CC1=C(C#N)C(=O)NC(=O)/C1=C\c1ccc(-c2ccc(C)cc2[N+](=O)[O-])o1 | 4% | . | 2% | -5% | -17% | 11µM*
Cc1ccc(CNC(=O)C(C)C2CCOCC2)cc1C (stereo unspecified) | . | . | . | . | . | 25%
N#Cc1ccccc1CN1CCNc2nc(CN3CCOCC3)n(Cc3ccccc3)c2C1=O | . | . | . | . | . | 36%
CNC(=S)N1CCN(c2c(F)cc3c(=O)c(C(=O)O)cn(C4CC4)c3c2OC)CC1C (stereo unspecified) | 4% | 28µM* | 0% | -6% | 6% | ?
CN(C)CCOC1c2ccccc2C=Cc2ccccc21 | ? | . | . | 0% | 1% | 5%
CC(=O)NC1(C)CCN(Cc2ccccc2-c2cccc(C(C)=O)c2)C1 (stereo unspecified) | . | . | . | . | . | 35µM*
COC(=O)CNc1n[nH]c(=S)[nH]c1=O | 5% | -2% | 3% | 2% | 4% | ?
O=C(Cc1ccc(Cl)cc1)N/N=C/c1ccc(O)c(O)c1 | . | -10% | . | . | . | 14µM*
CCOC(=O)CSC1=NC(=O)/C(=C\c2ccc(Cl)cc2)S1 | 6% | 0% | 0% | 7% | -16% | 45µM*
Cc1oc(-c2cccs2)nc1CC(=O)Nc1ccccc1-c1ccccc1 | . | . | . | . | . | 0%
Nc1c(C(=O)NCc2ccccc2)sc2nc(N3CCOCC3)c3c(c12)CCCC3 | ? | 25µM* | 7% | -10% | -9% | -10%
O=C(NCc1ccc(F)cc1F)c1cc(COc2c(F)cccc2F)on1 | -2% | 18µM* | . | -3% | 24% | 31%
Fc1cccc(F)c1-c1nc2c(s1)CCc1onc(-c3ccc(Br)cc3)c1-2 | ? | -10% | . | -2% | -1% | 14µM*
COc1ccccc1CCNC(=O)c1ccc2c(c1)c(C)c(C)n2Cc1ccc(Cl)cc1 | . | ? | 5% | . | . | -9%
CCOC(=O)c1ccc(NC(=S)NCCc2ccccc2F)cc1 | 0% | . | 5% | 0% | 2% | 40µM*
O=C(NC1CC1)C(Sc1cc(Cl)ccc1Cl)c1ccc(F)cc1 (stereo unspecified) | . | . | . | . | . | 5%
C=CCOC(=O)COc1ccc2c(C)c(C)c(=O)oc2c1 | 0% | 13µM* | 6% | -1% | 4% | 0%
COc1ccc(-n2c(-c3ccco3)nc3c(cnn3-c3ccc(C)cc3)c2=O)cc1 | -2% | ? | 0% | -1% | 1% | ?
CN1C(=O)C(=O)/C(=C(/O)c2ccccc2)C1c1ccc(Br)cc1 (stereo unspecified) | -2% | 1% | . | -14% | 4% | ?
CCCCCC(=O)Nc1cc(N(C)C)nc2ccccc12 | -3% | 28µM* | 7% | -4% | 14% | -2%
O=C(O)C(c1c[nH]c2cc(Cl)ccc12)N1CCN(C/C=C/c2ccccc2)CC1 (stereo unspecified) | . | . | . | . | . | 45µM*
CC(C)(C)c1ccc(C(=O)NNC(=S)NC(=O)c2cccnc2)cc1 | -1% | . | . | -10% | -6% | ?
COc1ccc2cc(-c3cccnc3)ncc2c1 | -1% | 4% | 1% | . | -7% | ?
COCc1cccc(CNC(=O)NC(C)COCC(F)(F)F)c1 (stereo unspecified) | . | . | . | . | . | 17%
Cc1ccc(-c2nc3cc(NC(=O)C(C)C)ccc3o2)cc1 | -2% | 14µM* | 2% | -3% | -10% | 0%

Screening data deposited in PubChem BioAssay by National Center for Advancing Translational Sciences (NCATS).
